IL-1B inflam inh = blocks inflammasome-driven IL-1 beta release; 360,000 compounds, 4.7% hits; AID 743279; THP-1 LPS/ATP IL-1B secretion, AlphaLISA, 16 h; stronger effect = lower value; activity change, % at 57.5 µM; in the data active means activity change below about -50%; inconclusive means mostly about -30% to -49%
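Secreted IL-1B measured by AlphaLISA bead assay after 16 h compound exposure of THP-1 cells; compounds (final up to 57.5 uM) added 1 h before LPS (250 ng/mL) and ATP (1.25 mM) stimulation; lower signal means less secretion.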
DT40 TDP1 CPT = DT40-hTDP1 cell growth loss with CPT; chicken DT40 Tdp1-/-;hTDP1 cells + 20 nM CPT, ATP luminescence, 48 h; AID 686979; 420,000 compounds, 12% hits; Potency, µM (series often up to 46.2 µM), for the others: top-dose activity change, negative = growth inhibition, hits mostly inhibitors; further: potency means the concentration at half of the fitted maximal effect; nearly all actives have a fitted effect of over 55% in size
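Chicken DT40 Tdp1-/- cells complemented with human TDP1, 400 cells/well, exposed to compounds plus 20 nM camptothecin for at least 48 h at 37 C; viability read as ATP content by CellTiter-Glo luminescence.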
HT1080 IDH1KD tx = HT-1080 IDH1 knockdown cell toxicity (counter line); HT-1080 IDH1 knockdown viability, ATP luminescence, 48 h; Potency, µM (series often up to 46.1 µM), inactives show at the top dose activity, negative = toxicity, actives largely listed as cytotoxic; 360,000 compounds, 2% hits; AID 686971;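 further: potency means the concentration at half of the fitted maximal effect; 0% = DMSO wells and -100% = cell-free medium wells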
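Cytotoxicity counter-line: IDH1KD HT-1080, 48 h, CellTiter-Glo. Curves classed by r2, magnitude and activity.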
DT40 TDP1 no CPT = qHTS for Inhibitors of human tyrosyl-DNA phosphodiesterase 1 (TDP1): qHTS in cells in absence of CPT | 420,000 compounds, 15% hits | DT40 Tdp1-/- hTDP1 cells, no CPT, ATP luminescence, 48 h | Potency, µM (doses to about 46.2 µM), without a hit: at the highest dose activity change, negative = growth inhibition, usual class: inhibitors | AID 686978, 2013; further: potency means the concentration at half of the fitted maximal effect; nearly all actives have a fitted effect of over 55% in size
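A cellular qHTS used chicken DT40 cells lacking endogenous Tdp1 but carrying stably transfected human TDP1. Compounds were applied without camptothecin, and cell growth kinetics were judged by ATP-dependent luminescence after ≥48 hr.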
ALOX12 inh = ALOX12 (human) lipoxygenase inhibition. P18054. purified 12hLO, xylenol orange hydroperoxide absorbance. Potency, µM (highest dose often 108 µM), without a hit: top-dose activity change, negative = inhibition, most hits filed as inhibitors. 580,000 compounds, 1.1% hits; further: potency means the concentration at half of the fitted maximal effect
Target sequence (P18054 whole entry, looked up): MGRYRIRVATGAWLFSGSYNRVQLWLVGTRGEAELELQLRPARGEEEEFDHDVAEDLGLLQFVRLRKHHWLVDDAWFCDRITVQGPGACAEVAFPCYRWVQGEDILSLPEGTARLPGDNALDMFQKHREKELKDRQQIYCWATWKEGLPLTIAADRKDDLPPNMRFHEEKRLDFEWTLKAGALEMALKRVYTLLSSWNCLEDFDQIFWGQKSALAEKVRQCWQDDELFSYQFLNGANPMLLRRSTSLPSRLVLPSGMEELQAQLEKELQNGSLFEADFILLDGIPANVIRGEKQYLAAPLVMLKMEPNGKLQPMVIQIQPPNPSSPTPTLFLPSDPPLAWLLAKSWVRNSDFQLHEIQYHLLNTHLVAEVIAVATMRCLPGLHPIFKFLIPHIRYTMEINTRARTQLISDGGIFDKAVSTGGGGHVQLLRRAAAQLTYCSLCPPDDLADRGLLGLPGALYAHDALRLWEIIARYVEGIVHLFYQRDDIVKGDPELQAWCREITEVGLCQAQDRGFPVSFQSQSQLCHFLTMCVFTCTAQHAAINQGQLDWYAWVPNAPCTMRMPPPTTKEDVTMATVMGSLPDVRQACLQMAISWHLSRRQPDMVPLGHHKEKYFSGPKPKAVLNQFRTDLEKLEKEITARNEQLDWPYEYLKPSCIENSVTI
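Purified human 12hLO (150 nM final) in 25 mM Hepes, 0.01% Triton X-100, pH 7.0 was preincubated 15 min at room temperature with compound. Then 40 uM arachidonic acid was added, 30 min. Hydroperoxide was read by Fe-XO absorbance ratio 573/405 nm.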
HT1080NT lethal = kills 2HG-producing HT-1080-NT fibrosarcoma cells | HT-1080-NT fibrosarcoma viability, CellTiter-Glo ATP luminescence, 48 h | AID 686970 | Potency, µM (top dose mostly 46.1 µM), inactives show at the top dose activity, negative = less viability, usual class: cytotoxic | 360,000 compounds, 1.6% hits;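 further: NT is the 2HG producing partner of a matched IDH1 knockdown line; potency means the concentration at half of the fitted maximal effect; 0% = DMSO-treated cells and -100% = media-only wells without cells; nearly all actives have a fitted effect of over 55% in size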
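A 48-hour cytotoxicity screen used HT-1080-NT cells plated 2 hours before compound delivery. ATP-based CellTiter-Glo luminescence measured viability, normalized to DMSO and no-cell controls.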
An asterisk follows results filed as active; ? = inconclusive; . = no result given; [ ] = another dose, or the depositor's remark. This is one part of a sample in which hits are shown more often than they occur. Unless noted, the call rests on the fitted dose curve; in most records, active means well fitted curve in the direction sought with a large enough effect; inconclusive means small, poorly fitted or top-dose-only effect, or another doubt; inactive means no such curve, though single readings can be large; an effect the other way counts as inactive or inconclusive. Unless noted, on the % scale 0 is the no-effect control and ±100 the full control effect.

SMILES | IL-1B inflam inh | DT40 TDP1 CPT | HT1080 IDH1KD tx | DT40 TDP1 no CPT | ALOX12 inh | HT1080NT lethal
Cn1c(-c2ccc3c(c2)OCO3)cnc1NCc1cccc(O)c1 | -19.8 | -19.2% | ? | ? | 11.2µM* | -28.7%
O=C(Nc1cccnc1)c1ccc(-c2ccc(Cl)cc2)o1 | -7.9 | -5.1% | 11.2% | -11.9% | -4.8% | ?
N=c1ccn(Cc2ccccc2Cl)cc1 | -5.7 | 5.17µM* | -16.5% | 4.61µM* | -1.0% | -0.5%
Cc1ccc2nc(CN(C)Cc3cc(=O)c4cc(C(N)=O)ccc4[nH]3)[nH]c2c1 | . | . | . | . | 123.9% | .
CCOC(=O)c1ccc(NC(=O)CSc2nc(=O)n3cccc(C)c3n2)cc1 | ? | 20.6µM* | 2.4% | 13µM* | ? | 1.0%
O=C(CCNS(=O)(=O)c1ccc(OC(F)(F)F)cc1)Nc1cccc(S(=O)(=O)N2CCCC2)c1 | -4.6 | 18.4µM* | -1.1% | ? | 0.0% | -0.1%
CC(=O)NNC(=S)Nc1ccccc1C(F)(F)F | . | . | . | . | 66.7% | .
O=C(Cc1ccc(Br)cc1)Nc1cccc(S(=O)(=O)N2CCCCC2)c1 | -6.4 | ? | ? | 14.6µM* | 4.7% | -29.3%
CSc1ccc(/C=C/C(=O)c2ccc(NC(=O)c3ccccc3Cl)cc2)cc1 | . | . | . | . | -9.6% | .
CCO[C@H]1OC(C(=O)N2CCOCC2)=C[C@@H](c2ccc(C(F)(F)F)cc2)[C@@H]1CCCO | -3.4 | 0.517µM* | 0.9% | ? | 0.7% | 11.6%
Cc1c(C)c2cc3c(c(C)c2oc1=O)OCN(CCc1ccccc1)C3 | . | 13µM* | . | ? | -34.7% | .
CC1=C(NC(=O)c2ccc(Cl)cc2)C(c2c[nH]c3ccccc23)n2ncnc2N1 (stereo not drawn) | . | . | . | . | 4.8% | .
N#Cc1ccccc1Sc1ccccc1C(=O)Oc1ccc(Cl)cc1Cc1ccccc1 | . | . | . | . | 3.9% | .
CCOC(=O)c1cc(S(=O)(=O)Nc2ccc(OCc3ccccc3)cc2)[nH]n1 | . | . | . | . | 8.91µM* | .
Nc1nc2nc(-c3ccccc3)cc(C(F)(F)F)c2s1 | -72.8* | ? | ? | ? | -1.4% | -28.2%
O=C(Nc1cc(Cl)cc(Cl)c1)c1cnn2c1NC(=C1CC1)C=C2C(F)F | . | -25.4% | . | -19.1% | . | .
COc1ccc(CNC(=O)C[C@@H]2CCNC[C@@H]2Cc2cc(-c3ccc(F)cc3)on2)cc1 | . | . | . | . | -17.4% | .
O=C(NC(=S)N1CCN(C/C=C/c2ccccc2)CC1)c1ccco1 | 1.5 | ? | 1.2% | 20.6µM* | -6.0% | 4.8%
O=C(N/N=C/c1c[nH]c2ccccc12)c1[nH]c2ccc(Br)cc2c1-c1ccccc1 | 150.6 | 5.8µM* | 6.51µM* | 3.66µM* | -2.3% | 7.31µM*
COc1ccc(NS(=O)(=O)c2cccc(-c3n[nH]c(=S)n3Cc3ccccc3)c2)cc1 | 38.0 | 9.7% | -12.0% | ? | 31.6µM* | -0.4%
COc1ccc2c(c1OC)C(=O)O[C@@H]2[C@H]1c2c(cc3c(c2OC)OCO3)CCN1C | . | 4.0% | . | -25.5% | ? | .
CN(Cc1ccccc1)C(=O)c1cc2ccccc2oc1=O | . | . | . | . | 20.2% | .
COC(=O)c1c(C(=O)OC)c(-c2ccc(Cl)cc2)n2c1CS(=O)(=O)C2 | 0.7 | 20.6µM* | -4.7% | 20.6µM* | -0.3% | -4.6%
COc1ccc(OC)c(C2CC(c3ccccc3)=NN2C(=S)Nc2ccccc2)c1 (stereo not drawn) | 33.8 | 3.66µM* | ? | 3.66µM* | 29.8% | ?
CCn1cc(S(=O)(=O)N2CCCOCCNC(=O)[C@@H]3CCC[C@@H]32)cn1 | . | . | . | . | 59.5% | .
SMILES | IL-1B inflam inh | DT40 TDP1 CPT | HT1080 IDH1KD tx | DT40 TDP1 no CPT | ALOX12 inh | HT1080NT lethal
COc1ccc(CNc2ccc([N+](=O)[O-])cc2C)cc1 | -7.9 | ? | -5.4% | -28.3% | -16.7% | 0.8%
NNC(=O)c1[nH]c2ccccc2c1-c1ccccc1 | 23.6 | ? | 1.3µM* | 14.6µM* | 0.0% | ?
O=C(CSc1nnnn1C1CCCCC1)NC(c1ccccc1)c1cccs1 (stereo not drawn) | . | . | . | . | -3.1% | .
CCCCCCN1C=CC=C/C1=C/C=C(C#N)C#N | -8.2 | ? | -14.8% | ? | -5.8% | -4.8%
Cc1cccc(C(=O)C(C)C(=O)c2cccc(C)c2)c1 | . | . | . | . | 6.4% | .
CCOC(=O)c1ccccc1NC(=O)NCc1cccn1Cc1ccc(F)cc1 | . | 23.1µM* | . | 23.1µM* | 6.2% | .
CC(NC(C)c1ccccc1Cl)c1ccc(F)cc1 (stereo not drawn) | . | . | . | . | 6.9% | .
COc1ccc(-c2nc3scc(CCNC(=O)c4cc(OC)cc(OC)c4)n3n2)cc1 | . | ? | . | 20.6µM* | -12.8% | .
CC(C)c1ccccc1NC(=O)C(Cc1c[nH]c2ccccc12)NC(=O)OC(C)(C)C (stereo not drawn) | . | 18.4µM* | . | ? | -21.4% | .
CCOC(=O)[C@@H]1[C@H]2COc3ccccc3[C@H]2N2C(=O)N(c3ccc(Cl)cc3)C(=O)[C@]12C | -0.2 | ? | 3.4% | 20.6µM* | 11.2% | -23.4%
Cc1cc(C(F)(F)F)c2sc(N)nc2n1 | 7.9 | -1.3% | 6.0%[9.24 µM] | -4.0% | -0.4% | 7.7%
CCOC(=O)C1=CN(CC(=O)Nc2ccc(C)c(C)c2)S(=O)(=O)N=C1C | . | . | . | . | 7.8% | .
Cc1c(Cc2ccccc2)sc(NC(=O)Cc2ccccc2)c1C(N)=O | -18.9 | ? | ? | ? | 15.8µM* | ?
CCCCCCCCCCOC(=O)Cn1c(COc2ccccc2)[n+](C)c2ccccc21 | 0.0 | 5.8µM* | -6.1% | 2.59µM* | 0.0% | -24.1%
CCOc1ccc(S(=O)(=O)c2c(C(=O)c3ccc(CC)cc3)cnc3ccc(C)cc23)cc1 | . | ? | . | 23.1µM* | -21.1% | .
Cc1nc2nc(SCC(=O)NCCc3ccc(Cl)cc3)nn2c(C)c1Cc1c(F)cccc1Cl | . | -6.7% | . | -24.1% | -15.2% | .
CCOc1ccc2[nH]c(=O)c(C(c3nnnn3CC3CCCO3)N3CCc4ccccc4C3)cc2c1 (stereo not drawn) | -24.3 | 16.4µM* | 8.6% | 23.1µM* | -17.7% | -2.6%
Cc1ccc(NC(=O)c2cnn3c2NC(=C2CC2)C=C3C(F)F)cc1C | . | -1.0% | . | ? | . | .
COCC(=O)N1C[C@@H](COC)[C@H](c2ccncc2)C1 | . | . | . | . | 11.8% | .

Screens as filed in PubChem.
